Rows were chosen to be rich in hits. Some 1.3% of all compounds tested hit in one or more screens of this group.
Keap1 Nrf2 FP: inhibitors of human Keap1-Nrf2 protein-protein interaction | Q14145 | Keap1 Kelch-Nrf2 peptide fluorescence polarization, 1536-well | inhibition, % at 9.4 µM | 340,000 compounds, 0.15% hits | AID 504523; in the data active means inhibition above about 12%;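 further: human Keap1 Kelch domain with fluorescein labeled Nrf2 9mer peptide probe; 0% = neutral control wells and 100% = peptide positive control; higher means more block of Keap1 binding to Nrf2 peptide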
Target sequence (Q14145 whole entry, looked up, the tested form may be a part): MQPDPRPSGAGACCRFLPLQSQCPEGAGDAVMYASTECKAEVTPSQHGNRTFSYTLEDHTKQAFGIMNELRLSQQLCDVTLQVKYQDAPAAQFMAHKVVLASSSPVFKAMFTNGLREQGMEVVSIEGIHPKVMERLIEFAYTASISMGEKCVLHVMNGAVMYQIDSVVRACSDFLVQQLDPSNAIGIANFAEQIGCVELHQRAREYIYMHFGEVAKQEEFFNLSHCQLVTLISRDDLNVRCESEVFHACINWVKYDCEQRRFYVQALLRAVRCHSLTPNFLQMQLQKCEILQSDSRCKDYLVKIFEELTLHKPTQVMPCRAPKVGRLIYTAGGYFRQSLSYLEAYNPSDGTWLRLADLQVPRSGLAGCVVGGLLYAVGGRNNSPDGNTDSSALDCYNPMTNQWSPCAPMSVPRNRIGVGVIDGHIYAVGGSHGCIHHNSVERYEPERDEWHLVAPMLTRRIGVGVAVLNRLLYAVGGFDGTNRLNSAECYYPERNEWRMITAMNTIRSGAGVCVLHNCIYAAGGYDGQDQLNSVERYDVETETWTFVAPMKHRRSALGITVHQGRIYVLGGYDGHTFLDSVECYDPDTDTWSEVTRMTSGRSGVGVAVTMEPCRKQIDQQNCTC
C-LANA FP: KSHV C-LANA DNA binding inhibition; 340,000 compounds, 0.078% hits; inhibition, % at 9 µM; MBP-C-LANA/FAM-LBS DNA binding, fluorescence polarization;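 active means highest replicate inhibition at or above 60% at 9 µM, even if other replicates fall short; inactive means all replicates below 60% inhibition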;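 further: 0% = neutral control wells and 100% = 4 µM acridine orange control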
CRFBP-R2 block: CRF-BP/CRF-R2 complex antagonism | HEK293 CRF-R2/CRF-BP, CRF-induced calcium fluorescence | inhibition, % at 11.8 µM | 350,000 compounds, 0.59% hits | AID 588475;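 active means inhibition of the ligand-induced calcium signal above about 50% at the single tested concentration, limit read from the data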
CRFR2-BP ag: CRF-BP/CRF-R2 complex agonism; activation, % at 13.2 µM; AID 588473; 350,000 compounds, 0.46% hits; HEK293 CRF-R2/CRF-BP, calcium dye fluorescence (FLIPR); percent of saturating CRF peptide response;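 active means activation of at least 50%, plus an integration ratio under a set limit after plate pattern correction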;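 further: plate controls were neutral control wells without compound for no effect and CRF at EC100 for full effect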
RTF Ca sens inh: cardiac RTF calcium desensitization; P19429+P45379; IANBD-labeled cardiac RTF, Ca2+ fluorescence; inhibition, % at 7.15 µM; 340,000 compounds, 0.12% hits; AID 493244;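 active means inhibition above the mean inhibition of all tested compounds plus 3 SD, cut at about 17% in these data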;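 further: assay run at fixed EC70 calcium of 1.6 mM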
RTF Ca sens act: cardiac RTF calcium sensitization; IANBD-labeled TnC RTF fluorescence at EC20 calcium; 0% EC20 calcium, 100% full calcium; activation, % at 7.2 µM; 340,000 compounds, 0.24% hits;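 active means activation above the mean over all tested compounds plus 3 SD, cut at about 30% in these data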;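 further: rise in fluorescence read as greater calcium sensitivity of cardiac thin filaments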
Starred values were filed as active, the others as inactive; / = not tested or not shown.

SMILES	Keap1 Nrf2 FP	C-LANA FP	CRFBP-R2 block	CRFR2-BP ag	RTF Ca sens inh	RTF Ca sens act
COc1cc2c(cc1OC)CN(Cc1ccc(C)cc1)CC2	4.5	1.1	-20.0	1.9	0.2	-3.2
CCc1ccc2[nH]c(=O)c(C(c3nnnn3CC3CCCO3)N3CCCc4ccccc43)cc2c1 (centres undefined)	-1.5	0.3	-47.8	-0.5	-8.9	-2.2
COc1ccc(NC(=O)c2ccccc2Oc2ccccc2)cc1	-0.7	0.8	6.7	-2.0	-1.5	-3.8
Cc1c(-n2cc(C(=O)c3ccccc3O)cc(C#N)c2=O)c(=O)n(-c2ccccc2)n1C	-0.8	3.8	23.2	138.5*	-3.1	11.6
O=Cc1c(N2CCN(CCO)CC2)nc2ccccn2c1=O	0.8	8.2	-85.5	128.1*	-5.9	4.5
Cc1ccc(S(=O)(=O)N2c3ccccc3OCC2c2ccccc2)cc1 (centres undefined)	2.8	-0.4	50.1*	5.7	12.8	-0.6
COc1ccccc1-c1c(C)nn2c(N3CCN(c4ccccc4OC)CC3)cc(C)nc12	-3.8	-0.5	67.9*	-1.6	2.0	-2.9
CCOC(=O)c1c(NC(=O)COC(=O)c2ccc(Cl)nc2)sc(C(=O)N(C)C)c1C	-3.9	-1.0	-6.3	-0.7	12.7	1.7
O=C(Nc1ccc2c(c1)C(=O)NC2=O)c1ccccc1Cl	-0.2	0.1	33.3	-2.8	0.2	5.5
CCCCCCn1c(=O)[nH]c2nc3cc(N)ccc3nc2c1=O	/	/	-307.7	274.7*	/	/
O=C(C[C@H]1C/C=C\C[C@@H](Cc2ccc(F)cc2)C(=O)O[C@H](c2ccccc2)CNC1=O)NCCO	2.8	-0.4	83.9*	1.2	5.5	2.6
CCCCCCCCCCCC1=C(O)C(=O)C=C(O)C1=O	-4.0	14.4	-87.5	62.4*	10.2	-12.9
CCCCn1c(N)c(N(CCC(C)C)C(=O)Cc2ccc(S(=O)(=O)N3CCOCC3)s2)c(=O)[nH]c1=O	-5.1	-0.5	99.7*	6.0	-26.6	8.9
Cc1onc(-c2ccccc2Cl)c1C(=O)Nc1ccc(S(=O)(=O)N2CCCC2)cc1	-4.0	-0.3	3.4	1.8	-2.8	9.0
COc1ccc(C=NNc2ccc([N+](=O)[O-])cc2S(=O)(=O)Nc2ccccc2C(=O)O)cc1OC	1.3	18.9	39.2	0.6	-7.7	2.0
COc1cccc(CN2CCC(Oc3ccc(C(=O)NCc4ccccn4)cc3)CC2)c1O	0.9	-0.7	107.4*	0.0	0.4	-7.4
Nc1c(C(=O)C2CC2)sc2nc(-c3ccccc3)cc(C(F)(F)F)c12	-35.8	1.8	-349.9	237.8*	-24.7	18.7
Cc1cccc(Oc2ccc(NC(=O)c3ccccc3C(=O)O)cc2)c1C	4.2	-0.1	19.1	81.0*	3.5	-1.2
Cc1ccc(N=Nc2c(N)[nH]n3c(=O)cc(-c4ccccc4)nc23)cc1	-2.4	-0.2	58.7*	0.0	2.1	-6.4
Cc1nnc(SCC2=C(C(=O)O)N3C(=O)C(NC(=O)COc4ccccc4)C3SC2)s1 (centres undefined)	-3.9	2.1	-4.3	0.7	-0.9	2.8
O=C(NCCc1ccc(Cl)cc1)c1ccc(CS(=O)Cc2ccc(Cl)cc2)o1 (centres undefined)	-8.0	-1.1	1.5	-0.5	-0.8	4.4
Cc1[nH]c(=O)c(C#N)cc1-c1csc(-c2ccccc2)n1	-9.7	3.9	51.0*	-5.6	-5.2	-4.5
Cc1nnc2n(Cc3ccccc3)c(=O)c3c4c(sc3n12)COC(C)(C)C4	-3.8	-1.2	87.2*	-2.2	-5.2	-4.7
O=C(NCc1cccc(C(F)(F)F)c1)c1cccc2c1C(=O)c1ccc(N3CCC(Cc4ccccc4)CC3)cc1S2(=O)=O	-1.6	9.5	-49.4	66.8*	-193.5	95.0*
O=C(CSCc1cnn(-c2ccccc2)c1-n1cccc1)NCc1cccnc1	1.8	79.5*	-1.7	-0.1	-3.4	-0.6
SMILES	Keap1 Nrf2 FP	C-LANA FP	CRFBP-R2 block	CRFR2-BP ag	RTF Ca sens inh	RTF Ca sens act
COc1ccc(CN(C)Cc2nc3scc(-c4ccccc4)c3c(=O)[nH]2)cc1OC	-4.2	3.1	59.8*	0.3	-17.6	0.2
NS(=O)(=O)c1ccc(-c2ccc(/C=N/Nc3ccc(C(=O)O)cc3)o2)cc1	-3.5	3.4	15.2	2.1	0.2	-1.9
CCS(=O)(=O)C1=NN2C(=N)/C(=C\c3ccc(OCCOc4cccc(OC)c4)c(OC)c3)C(=O)N=C2S1	-4.5	4.9	53.1*	0.2	-0.1	-6.3
CCCc1nc2sc3ccccc3c(=O)c2c(=O)n1Cc1ccco1	-6.1	-0.7	-142.2	54.6*	-3.5	-6.5
Cn1c(/C(C#N)=C/c2ccc(-c3ccc(S(N)(=O)=O)cc3)o2)nc2ccccc21	8.5	5.2	-31.2	17.9	-17.9	44.8*
COc1cc(C2CC(c3c(C)cc(C)[nH]c3=O)=NN2c2ccccc2F)cc(OC)c1OC (centres undefined)	-16.4	-5.0	-4.2	-2.0	-2.9	2.7
CCN1C(=O)/C(=C/C=C2\C=CN(CC)c3ccccc32)SC1=S	-14.6	0.6	52.7*	0.4	-4.1	4.0
CSC1=NC(C)N2C(SC)=NC(C)N12 (centres undefined)	0.3	0.8	13.9	-4.1	2.4	3.0
CCNS(=O)(=O)c1ccc(NC(=O)c2ccccc2)cc1	1.0	-0.2	-16.7	-1.8	-1.6	8.3
CCOc1ccc(N(CC(=O)NCCc2ccccc2)C(=O)c2csnn2)cc1	-4.2	-1.4	3.9	-2.2	-10.3	-0.1
Cc1cc(C)n(-c2ccc(C(=O)Nc3ccc4c(c3)OCCO4)cc2)n1	-0.2	-1.8	-0.3	-0.4	-3.1	-3.9
NC(=O)C1CCN(C(=O)C(=O)c2cn(CC(=O)N3CCCC3)c3ccccc23)CC1	-2.3	-0.4	11.5	-1.2	-8.7	7.0
COc1ccc(N=Cc2nc(-c3ccccc3)oc2OC(C)=O)cc1	-1.4	-2.9	21.3	-4.4	-3.8	-7.2
NS(=O)(=O)c1ccc(CNC(=O)CNC(=O)Cc2ccccc2)cc1	-1.5	-0.4	2.1	-1.0	-13.3	-1.0
C[C@]12CCC(=O)C=C1CCC1C2CC[C@@]2(C)C1CCC21OCCO1 (some centres undefined)	-0.3	-0.8	8.5	1.1	-4.1	-3.6
CCc1ccc2[nH]c(C(=O)Nc3ccc4c(c3)OCO4)cc2c1	-1.6	2.4	69.1*	-4.7	-0.2	3.9
CC(C)N1C(=O)CCC1C(=O)O (centres undefined)	0.8	-1.7	-15.7	-0.4	-12.2	3.9
COc1ccc(NC(=S)NCCCN2CCCC2)cc1Cl	-3.0	0.0	-6.9	0.2	1.4	1.4
CCOc1ccc(-c2nn(-c3ccccc3)cc2/C=C2\SC(=S)N(C3CCS(=O)(=O)C3)C2=O)cc1 (centres undefined)	-4.3	16.3	-122.2	115.3*	-6.2	2.7
CCOc1ccc(NC(=S)N(Cc2ccc(N(C)C)cc2)Cc2ccco2)cc1	-4.5	1.5	76.6*	-0.6	-3.1	2.9
COc1ccc(/C=C2/SC(c3ccc(C)cc3)=NC2=O)cc1OC	-12.2	16.2	-32.1	35.5	-32.5	27.7
Cc1c(N=C2C=CC(=O)c3ccccc32)c(=O)n(-c2ccccc2)n1C	-6.3	0.7	6.0	-1.3	-10.1	-3.8
CCN(CC(=O)NCc1ccc(F)cc1)CC(O)COCc1cccc(OC)c1 (centres undefined)	-3.9	2.8	-7.3	0.8	-7.7	-3.2

Source: PubChem BioAssay
